18 compounds from PubChem BioAssay (Tox21) can be followed below.

Several values for one entry are separate records, joined by “and”; a condition that tells them apart may be missing. Equal values may be shown once. Values without a mark were called inactive. Inconclusive results are not listed. Activity calls are given as the source filed them. Unless noted, calls follow the shape of the dose curve; as a rule, active = well fitted curve in the direction sought with a large enough effect in the repeat runs; inconclusive = weak or mixed curves; inactive = no such curve, though single readings can be large; an effect the other way counts as inactive or inconclusive.

For test [1], the target named is Androgen receptor (Homo sapiens) (UniProt P10275). Description: qHTS assay to identify small molecule antagonists of the androgen receptor (AR) signaling pathway using the MDA cell line in the presence of 0.5 nM R1881 (AID 1259243). Also: nearly all actives have a fitted effect of over 50% in size. Also: potency is read from the fitted curve at half-maximal effect. Put shortly:
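MDA-kb2 cells (MMTV-luciferase, responsive to AR and GR) at 3,000/well, rested 5 h at 37C, 0% CO2, then given compounds plus 0.5 nM R1881 (final) for 16 hr. Luciferase read with ONE-Glo after 30 min at room temperature.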

Test [2] addresses Estrogen receptor (Homo sapiens) (UniProt P03372). As to the kind of experiment: qHTS assay to identify small molecule antagonists of the estrogen receptor alpha (ER-alpha) signaling pathway using the BG1 cell line in the presence of 0.1 nM 17-beta-estradiol (AID 1259244). Also: nearly all actives have a fitted effect of over 50% in size. Also: potency is read from the fitted curve at half-maximal effect. An outline of the steps:
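VM7Luc4E2 cells (endogenous full-length ER-alpha, 4×ERE-luciferase), kept 5 days in phenol red-free, charcoal-stripped FBS medium; 4,000 cells/well. Compounds added with 0.1 nM (final) 17beta-estradiol, 22 hr at 37C; luminescence read with ONE-Glo after 30 min.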

The nature of test [3]: qHTS assay to identify small molecule HDAC inhibitors (AID 1259364). Also: top concentration of the series differs between compounds; nearly all actives have a fitted effect of over 45% in size. An outline of the steps:
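Wild-type HCT-116 cells, plated overnight at 37 C, exposed to compounds 2 hr at 37 C; luminogenic HDAC-Glo substrate then added 30 min at room temperature. Luminescence reports relative endogenous class I/II HDAC activity.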
Background: Quantitative high-throughput screening tests each substance at several concentrations.

Test [4] is described as follows: qHTS assay to identify small molecule HDAC inhibitors - cell viability counter screen (AID 1259365). Also: series mostly up to about 92 µM; nearly all actives have a fitted effect of over 50% in size. An outline of the steps:
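Luminescence from CellTiter-Glo, developed 30min at room temperature, reports viability of wild-type HCT-116 cells treated 2hr with compounds at 37 C and 5% CO2 after overnight plating.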

Test [5] in a line: qHTS assay to identify small molecule agonists of the sonic hedgehog signaling (Shh) pathway - cell viability counter screen (AID 1259366). Also: nearly all actives have a fitted effect of over 50% in size. An outline of the steps: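 Cytotoxicity counter screen run in the same wells as the Shh reporter assay. NIH/3T3 cells carrying a Gli1 response element–driven luciferase were treated with DMSO-dissolved compounds for 24hr, and live-cell protease activity was measured with CellTiter-Fluor.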

A short description of test [6]: qHTS assay to identify small molecule antagonists of the sonic hedgehog signaling (Shh) pathway - cell viability counter screen (AID 1259367). Also: nearly all actives have a fitted effect of over 55% in size. Also: potency is read from the fitted curve at half-maximal effect. Put shortly:
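After a 4 hr settling period, 3T3 Gli1-Luc cells were treated with DMSO-dissolved chemicals and conditioned medium, kept 24 hr at 37C in 5% CO2, and assayed for viability by CellTiter-Fluor fluorescence following 1 hr reagent incubation.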

The nature of test [7]: qHTS assay to identify small molecule agonists of the sonic hedgehog signaling (Shh) pathway (AID 1259368; calls by dose curve; also: nearly all actives have a fitted effect of over 15% in size; also: potency is read from the fitted curve at half-maximal effect;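 as to activity change: NIH/3T3-derived 3T3Gli1-Luc cells carrying a stable Gli1-driven firefly luciferase reporter; series mostly up to about 92 µM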). Put shortly: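 NIH/3T3-derived 3T3Gli1-Luc cells with stably integrated Gli1-driven firefly luciferase, 2,000 cells/well, compounds added after 4 hr. Incubated 24 hr at 37C, 5% CO2; luminescence read after 30 min with luciferase reagent at room temperature.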
Test [8] in a line: qHTS assay to identify small molecule antagonists of the sonic hedgehog signaling (Shh) pathway (AID 1259369; calls by dose curve; also: nearly all actives have a fitted effect of over 45% in size; also: potency is read from the fitted curve at half-maximal effect). An outline of the steps: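 NIH/3T3-derived Gli1-Luc reporter cells plated 4 h, dosed with compound, then stimulated with conditioned medium for 24 h at 37 C. Firefly luciferase luminescence read after 30 min with detection reagent at room temperature.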
Test [9] deals with Estrogen receptor beta (Homo sapiens) (UniProt Q92731). Description: qHTS assay to identify small molecule agonists of the estrogen receptor beta (ER-beta) signaling pathway (AID 1259377; active = well fitted activation curve with a large enough effect in the signal ratio in the repeat runs, not every such curve was filed as active; the % refers to the signal ratio). Put shortly: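 HEK293T ER-beta-UAS-bla; 2% charcoal-stripped FBS; cells pre-incubated 6 hr, compound 16 hr, 37C/5% CO2; LiveBLAzer B/G FRET substrate 2 h RT; fluorescence intensity read.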
Chain of Estrogen receptor beta (Homo sapiens) (Q92731 whole entry, looked up): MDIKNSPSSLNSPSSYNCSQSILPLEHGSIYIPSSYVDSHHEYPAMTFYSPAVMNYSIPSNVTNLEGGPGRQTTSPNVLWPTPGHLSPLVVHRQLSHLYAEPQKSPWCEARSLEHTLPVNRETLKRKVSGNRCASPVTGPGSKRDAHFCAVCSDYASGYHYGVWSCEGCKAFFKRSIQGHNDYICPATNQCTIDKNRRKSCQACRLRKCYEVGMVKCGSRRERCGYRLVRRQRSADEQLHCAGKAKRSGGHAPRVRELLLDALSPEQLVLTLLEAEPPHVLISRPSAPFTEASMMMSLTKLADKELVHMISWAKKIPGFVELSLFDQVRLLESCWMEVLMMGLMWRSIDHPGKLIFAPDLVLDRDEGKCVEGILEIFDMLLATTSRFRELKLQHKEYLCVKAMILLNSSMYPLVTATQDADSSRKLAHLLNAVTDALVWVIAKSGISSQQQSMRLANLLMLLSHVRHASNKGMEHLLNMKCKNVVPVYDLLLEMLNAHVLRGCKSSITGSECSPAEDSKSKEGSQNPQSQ
Test [10] is described as follows: qHTS assay to identify small molecule phospholipidosis (PLD) inducers (AID 1259344; active = well fitted curve in the direction sought with a large enough effect; an effect the other way counts as inactive or inconclusive; also: potency is read from the fitted curve at half-maximal effect). Put shortly:
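HepG2 cells grown on collagen I take up LipidTOX Red while exposed to compound for 24 h; after fixation they are imaged at 20x and pit metrics are extracted.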
% is scaled to controls: 0 for no effect and ±100 for the full control effect.

Chain of Androgen receptor (Homo sapiens) (P10275 whole entry, looked up): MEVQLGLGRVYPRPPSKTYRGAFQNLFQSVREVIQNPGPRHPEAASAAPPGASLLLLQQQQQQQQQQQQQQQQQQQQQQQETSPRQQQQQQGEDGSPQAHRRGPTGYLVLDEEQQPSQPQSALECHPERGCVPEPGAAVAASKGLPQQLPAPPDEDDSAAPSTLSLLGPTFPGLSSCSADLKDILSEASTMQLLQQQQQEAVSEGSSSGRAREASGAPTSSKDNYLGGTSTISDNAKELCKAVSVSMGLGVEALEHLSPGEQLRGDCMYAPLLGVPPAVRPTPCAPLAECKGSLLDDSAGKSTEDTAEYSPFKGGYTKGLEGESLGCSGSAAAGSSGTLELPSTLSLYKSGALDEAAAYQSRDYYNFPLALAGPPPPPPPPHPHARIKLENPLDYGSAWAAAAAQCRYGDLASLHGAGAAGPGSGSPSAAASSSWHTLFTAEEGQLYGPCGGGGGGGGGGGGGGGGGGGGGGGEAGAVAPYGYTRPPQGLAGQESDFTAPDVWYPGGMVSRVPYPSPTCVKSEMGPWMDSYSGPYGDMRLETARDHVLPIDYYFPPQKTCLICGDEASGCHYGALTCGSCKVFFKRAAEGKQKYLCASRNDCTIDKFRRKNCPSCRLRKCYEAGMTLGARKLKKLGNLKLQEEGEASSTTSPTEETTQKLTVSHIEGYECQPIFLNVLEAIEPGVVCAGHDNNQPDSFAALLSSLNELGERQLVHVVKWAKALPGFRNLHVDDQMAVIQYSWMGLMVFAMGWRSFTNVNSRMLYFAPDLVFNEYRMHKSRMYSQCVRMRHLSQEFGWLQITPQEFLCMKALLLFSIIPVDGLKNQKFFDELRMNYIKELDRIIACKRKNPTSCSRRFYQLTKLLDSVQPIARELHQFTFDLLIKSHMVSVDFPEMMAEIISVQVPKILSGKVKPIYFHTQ
Chain of Estrogen receptor (Homo sapiens) (P03372 whole entry, looked up): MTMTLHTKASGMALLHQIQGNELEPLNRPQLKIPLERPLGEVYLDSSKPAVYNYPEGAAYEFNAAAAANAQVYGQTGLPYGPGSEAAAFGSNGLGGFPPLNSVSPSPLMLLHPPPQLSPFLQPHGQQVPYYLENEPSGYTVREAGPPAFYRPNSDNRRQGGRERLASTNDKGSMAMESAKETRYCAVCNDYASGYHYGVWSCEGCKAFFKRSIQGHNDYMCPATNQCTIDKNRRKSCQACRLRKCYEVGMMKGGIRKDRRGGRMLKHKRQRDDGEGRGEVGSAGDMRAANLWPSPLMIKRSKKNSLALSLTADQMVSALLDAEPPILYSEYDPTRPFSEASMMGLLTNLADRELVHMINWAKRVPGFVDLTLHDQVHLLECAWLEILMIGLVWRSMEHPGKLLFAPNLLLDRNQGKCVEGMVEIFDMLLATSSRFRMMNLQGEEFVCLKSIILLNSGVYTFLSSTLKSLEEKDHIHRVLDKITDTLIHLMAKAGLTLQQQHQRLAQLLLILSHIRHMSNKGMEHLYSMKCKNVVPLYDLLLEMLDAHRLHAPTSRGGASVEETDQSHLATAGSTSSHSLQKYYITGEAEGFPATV

For the compound `C#CC(O)CCC` (configuration not stated), the Potency entry in [1], in [2], in [3], in [4], in test [5] and in test [6] was “inactive” throughout. Moreover, the Potency entry in test [7], in [8] and in test [9] was “inactive” throughout.

Take `Cc1cccc(C)n1`: the Potency result in [1], in test [2], in test [3], in [4], in test [6] and in test [7] was “inactive” each time. In addition, the Potency entry in test [8] and in test [9] was “inactive” throughout.

With `O=C1OC(OC(=O)c2cccnc2Nc2cccc(C(F)(F)F)c2)c2ccccc21` (configuration not stated), the Potency result in [1], in test [10], in test [3], in test [4], in test [6] and in test [7] was “inactive” throughout.

With `COc1cc(C=C2CCC/C(=C\c3ccc(O)c(OC)c3)C2=O)ccc1O`, the Potency in test [1] is 9.44 µM (active); in [6], 23.7 µM (active); in [7], 26.6 µM (active). Moreover, the Potency result in test [10], in [3] and in test [4] was “inactive” in each case.

For `CCc1ccc(C)nc1`, the Potency result in test [1], in [2], in test [3], in test [4], in test [5] and in test [6] was “inactive” each time. Also, the Potency result in test [7], in test [8] and in test [9] was “inactive” throughout.

Regarding `O=C(O)Cc1ccc(OCCNC[C@H](O)c2ccccc2)cc1`, the Potency entry in test [1], in [10], in [3], in [4], in [5] and in test [7] was “inactive” each time.

`CN1CCN(C2Cc3ccccc3Sc3ccc(Cl)cc32)CC1` (configuration not stated): the Potency in test [1] was 29.8 µM (active); in test [8], 6.68 µM (active). Besides, the Potency entry in test [2], in test [3], in test [4], in [7] and in test [9] was “inactive” throughout.

Turning to `CCc1c(Br)c(Br)c(Br)c(Br)c1Br`, the Potency entry in test [1], in test [2], in [3], in test [4], in test [6] and in test [7] was “inactive” throughout. Besides, the Potency result in test [8] and in [9] was “inactive” throughout.

Turning to `NC(=O)c1nc(-c2cccc(-c3cc(F)ccc3OCC(F)(F)C(F)(F)F)c2)n[nH]1`, the values for the Potency in [1], in test [2] and in test [8] were 54.5 µM (active), 54.5 µM (active) and 3.06 µM (active), respectively. Besides, the Potency entry in test [3], in [4], in test [6] and in [7] was “inactive” throughout.

As for `Oc1cc2ccccc2cc1O`, the Potency in test [1] is 30.6 µM (active). Also, the Potency result in [2], in test [3], in test [4], in test [6] and in test [7] was “inactive” throughout.

Consider `C[C@H]1O[C@@H](O[C@H]2[C@@H](O)C[C@H](O[C@H]3[C@@H](O)C[C@H](O[C@H]4CC[C@@]5(C)[C@H](CC[C@@H]6[C@@H]5C[C@@H](O)[C@]5(C)[C@@H](C7=CC(=O)OC7)CC[C@]65O)C4)O[C@@H]3C)O[C@@H]2C)C[C@H](O)[C@@H]1O`, for which the Potency result in test [1], in [3], in test [4], in test [5], in [6] and in [7] was “inactive” each time. Also, the Potency in test [10] is 11.2 µM (active).

Turning to `CCOCOCC`, the Potency result in [1], in test [2], in [3], in [4], in test [5] and in test [6] was “inactive” throughout. Besides, the Potency entry in test [7], in test [8] and in [9] was “inactive” each time.

For `CCN=c1cc2oc3cc(NCC)c(C)cc3c(-c3ccccc3C(=O)OCC)c-2cc1C`, the Potency in test [1] is 122 nM (active) and 217 nM (active); in test [2], 86 nM (active) and 306 nM (active); in test [8] it was 1.08 µM (active) and 545 nM (active). Further, the Potency result in [3], in test [6], in test [7] and in [9] was “inactive” throughout.

Turning to `c1ccc(Sc2ccccc2)cc1`, the Potency result in test [1], in [2], in [3], in test [4], in [5] and in [7] was “inactive” throughout. Further, the Potency in test [8] was 27.3 µM (active).

In the case of `COc1nccnc1CC(C)C`, the Potency result in test [1], in test [2], in [3], in test [4], in [5] and in test [6] was “inactive” in each case. Also, the Potency result in [7], in test [8] and in [9] was “inactive” each time.

Take `COc1cc(C(C)C)c2c(c1)S(=O)(=O)N(COc1cc(=O)n3cccc(OCCN4CCCCC4)c3n1)C2=O`: the activity, negative = inhibition in test [1] is -16.6% [at 19 µM]. The activity change, negative = inhibition is -10.3% [at 19 µM] in test [2] and -2.47% [at 19 µM] in test [3]. For the same compound, the activity change, negative = cytotoxicity in test [4] was -0.608% [at 19 µM]. For the same compound, in test [5], the viability change, negative = cytotoxic was -0.671% [at 19 µM]. Besides, in test [7], the activity change is 1.72% [at 18.9 µM, hits give high values].

Turning to `CC(=O)C=O`, the Potency result in test [1], in test [2], in test [3], in test [4], in test [6] and in [7] was “inactive” throughout. Also, the Potency entry in test [8] was “inactive”.

In the case of `CCN1CCN(c2cc(-c3ccc(F)cc3)c3c(n2)CCCCCC3)CC1`, in [1], the activity, negative = inhibition is -22% [at 19 µM]. For the same compound, the PLD induction in test [10] was 12.7% [at 7.66 µM]. For the same compound, the activity change, negative = inhibition in test [3] is 1.74% [at 19 µM]; in test [8] it was 15.3% [at 19 µM]. The activity change, negative = cytotoxicity in test [4] was -2.01% [at 19 µM]. The viability change, negative = cytotoxic in test [5] is -8.82% [at 19 µM]; in [6] it was -5.57% [at 19 µM]. Further, in [7], the activity change was -0.431% [at 18.9 µM, hits give high values].
